These molecules were tested on UCD52 (cells of a triple-negative basal-like breast cancer xenograft) (assay: cell viability of combination (% of vehicle); higher = less cytotoxic). Settings: 1 µM; 72 h; partner dose: 10 nM.
Method: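 PDX cells were treated for 72 h with each drug at 1 µM plus afatinib (10 nM; 1 µM for WHIM30). Luciferase viability is expressed as percent of vehicle.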

Row | Structure (SMILES) | cell viability of combination
1 | Cc1cc(C(C#N)c2ccc(Cl)cc2)c(Cl)cc1NC(=O)c1cc(I)cc(I)c1[O-].[Na+] (stereo not given) [Closantel Sodium] + CN(C)C/C=C/C(=O)Nc1cc2c(Nc3ccc(F)c(Cl)c3)ncnc2cc1O[C@H]1CCOC1 [Afatinib] | 72.7
2 | Cc1cc(C(C#N)c2ccc(Cl)cc2)c(Cl)cc1NC(=O)c1cc(I)cc(I)c1O (stereo not given) [Closantel] + CN(C)C/C=C/C(=O)Nc1cc2c(Nc3ccc(F)c(Cl)c3)ncnc2cc1O[C@H]1CCOC1 [Afatinib] | 75.8
3 | CCCCCCCCCCCCCCCC[n+]1ccccc1.[Cl-] [Cetylpyridinium Chloride] + CN(C)C/C=C/C(=O)Nc1cc2c(Nc3ccc(F)c(Cl)c3)ncnc2cc1O[C@H]1CCOC1 [Afatinib] | 55.3
4 | CCCCCCCCCCCC[N+](C)(C)CCOc1ccccc1.[Br-] [Domiphen Bromide] + CN(C)C/C=C/C(=O)Nc1cc2c(Nc3ccc(F)c(Cl)c3)ncnc2cc1O[C@H]1CCOC1 [Afatinib] | 65.3
5 | CCCCCCCCCCCCCCCC[N+](C)(C)C.[Br-] [Cetrimonium Bromide (CTAB)] + CN(C)C/C=C/C(=O)Nc1cc2c(Nc3ccc(F)c(Cl)c3)ncnc2cc1O[C@H]1CCOC1 [Afatinib] | 66.1
